Data published in the supplement of paper PMC6555819.

Assays:
Assay in all cases: PBM binding z-score (relative to random genomic background probes); higher = stronger binding; sequences stand for … in GC…GCGATTGACAGCGTAGAATGAAGG
[1] = test system: FXR:RXRa (NR concentration 270 nM, RXRa partner concentration 90 nM)
In short: (§1)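 Antibodies against each partner of ligand-free nuclear receptor dimers (one per run) detected binding on custom Agilent 4×180K protein-binding microarrays after 1 h incubation. The double-stranded probes had 34-nt variable regions carrying direct-repeat seeds, single-nucleotide variants, half-site ablations and random human genomic background sequences. Binding z-scores, from regression-normalized fluorescence, use the random background probes as reference.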

[2] = test system: LXRa:RXRa (NR concentration 270 nM, RXRa partner concentration 90 nM)
In short: as §1

[3] = test system: LXRa homodimer (NR concentration 270 nM)
In short: as §1

[4] = test system: LXRb:RXRa (NR concentration 270 nM, RXRa partner concentration 90 nM)
In short: as §1

[5] = test system: LXRb homodimer (NR concentration 270 nM)
In short: as §1

[6] = test system: PPARa:RXRa (NR concentration 270 nM, RXRa partner concentration 90 nM)
In short: as §1

[7] = test system: PPARg:RXRa (NR concentration 180 nM, RXRa partner concentration 90 nM)
In short: as §1

[8] = test system: PPARg:RXRa 270nM:90nM, anti-RXR (NR concentration 270 nM, RXRa partner concentration 90 nM)
In short: as §1

[9] = test system: PPARg:RXRa 30nM:10nM, anti-RXR (NR concentration 30 nM, RXRa partner concentration 10 nM)
In short: as §1

[10] = test system: PPARg:RXRa 90nM:30nM, anti-RXR (NR concentration 90 nM, RXRa partner concentration 30 nM)
In short: as §1

[11] = test system: PPARg:RXRa DBDmut IVT, anti-RXR (DBD mutation: RXRa K156A/R161A, NR concentration 270 nM, RXRa partner concentration 90 nM)
In short: as §1

[12] = test system: PPARg:RXRa IVT, anti-PPARg (NR concentration 270 nM, RXRa partner concentration 90 nM)
In short: as §1

[13] = test system: PPARg DBDmut:RXRa IVT, anti-PPARg (DBD mutation: PPARg1 K132A/R137A, NR concentration 270 nM, RXRa partner concentration 90 nM)
In short: as §1

[14] = test system: PPARg DBDmut IVT, anti-PPARg (DBD mutation: PPARg1 K132A/R137A, NR concentration 270 nM)
In short: as §1

[15] = test system: PPARg homodimer (NR concentration 180 nM)
In short: as §1

[16] = test system: PXR:RXRa (NR concentration 270 nM, RXRa partner concentration 90 nM)
In short: as §1

[17] = test system: PXR homodimer (NR concentration 270 nM)
In short: as §1

[18] = test system: RARa:RXR (NR concentration 270 nM, RXRa partner concentration 90 nM)
In short: as §1

[19] = test system: RARa homodimer (NR concentration 270 nM)
In short: as §1

[20] = test system: RARb:RXRa (NR concentration 270 nM, RXRa partner concentration 90 nM)
In short: as §1

Row | Sequence | PBM binding z-score [1] | PBM binding z-score [2] | PBM binding z-score [3] | PBM binding z-score [4] | PBM binding z-score [5] | PBM binding z-score [6] | PBM binding z-score [7] | PBM binding z-score [8] | PBM binding z-score [9] | PBM binding z-score [10] | PBM binding z-score [11] | PBM binding z-score [12] | PBM binding z-score [13] | PBM binding z-score [14] | PBM binding z-score [15] | PBM binding z-score [16] | PBM binding z-score [17] | PBM binding z-score [18] | PBM binding z-score [19] | PBM binding z-score [20]
1 | CGTCCATGGTCAAGGTCAGTGAAAGAGACTCGAA | 1.92 | 1.67 | 0.03 | 1.6 | -0.273 | 2.38 | 1.13 | 1.68 | 0.0317 | 0.977 | 0.484 | 1.54 | -0.688 | -0.778 | 1.17 | 1.78 | 0.42 | 2.23 | 0.236 | 3.59
2 | CCTGCTGGGCCATTCAGAGGTCATTGATCATATG | 2.79 | 4.29 | 6.46 | 4.01 | 0.198 | 3.65 | 0.755 | 1.86 | 0.0618 | 1.15 | 0.632 | 1.28 | -1.02 | -0.733 | 1.68 | 4.82 | 2.03 | 4.69 | -0.506 | 3.23
3 | TCTAGTTGGTCAAAGGTCACTCACTCGAAATGCG | 5.38 | 5.18 | 3.77 | 5.13 | 2.23 | 6.16 | 11.5 | 10 | 10.6 | 12.1 | 3.67 | 6.11 | 2.62 | 1.66 | 4.97 | 5.78 | 1.56 | 7.3 | 3.14 | 4.93
4 | CCTAGCAGGCCAATCTGGGTCGCTCAAGGCTTGA | 0.866 | 0.838 | -0.942 | 0.983 | -1.1 | 2.39 | 0.206 | 0.917 | -0.999 | 0.104 | 1.28 | 2.66 | -1.25 | -1.04 | -0.519 | 0.776 | -0.579 | 1.45 | -0.891 | 0.807
5 | CCTCGGACGACAACAGGAGGTCAGAGCTGCCAGA | 0.715 | 1.65 | 1.91 | 1.42 | 0.113 | 1.73 | 0.478 | -0.0139 | -0.511 | -0.34 | -0.649 | 0.0157 | -0.728 | -1.24 | 1.84 | 1.67 | 0.467 | 2.11 | 0.372 | 1.96
6 | CCTAGCAGGCCAATCTGGGTCACTCAAGGCTTGA | 1.5 | 1.42 | -0.498 | 0.851 | -1.04 | 3.1 | 1.69 | 2.6 | -0.232 | 1.52 | 4.72 | 5.12 | -1.06 | -0.836 | 0.786 | 0.995 | -0.679 | 1.17 | -0.672 | 1.58
7 | CCGAGTTGGTCAGGAGGTCACACACCGGATATGA | 3.49 | 3.18 | 1.86 | 2.93 | -0.213 | 4.03 | 2.62 | 3.24 | 0.983 | 2.36 | 0.95 | 2.61 | 0.01 | 0.0417 | 3.62 | 4.53 | 1.31 | 4.71 | 1.54 | 3.66
8 | AATACACGGTCATCGTAGGCCAGAGTACGCACAG | 1.37 | 3.15 | 2.68 | 0.586 | 0.643 | 0.606 | 1.15 | 0.51 | 0.35 | 0.546 | 0.462 | 1.62 | 0.948 | 0.51 | 0.841 | 0.356 | 0.177 | 0.83 | 0.727 | 2.83
9 | CCTTACGGGTCACTCCAGATTATAGCATCGGAGT | 4.83 | 4.8 | -0.0778 | 2.91 | 0.399 | 4.41 | 3.39 | 3.43 | 0.931 | 2.35 | 2.52 | 3.47 | 0.108 | 0.192 | 1.74 | 2.59 | 0.423 | 2.96 | 0.564 | 3.75
10 | AGAACGAGCGCAATGAGTTGATAGCACGGGTGGC | -0.384 | -0.917 | -0.672 | -1.03 | -0.728 | -0.619 | 0.568 | -0.754 | -0.641 | -0.779 | -0.343 | -0.563 | 0.051 | -0.552 | 0.0308 | -0.486 | -0.247 | -0.449 | -0.49 | -0.312
11 | TCGAGTAGGTTAGGGTCATTCAGAATGGCGTCGA | 4.57 | 3.41 | 0.537 | 3.62 | -0.146 | 4.66 | 3.15 | 4.16 | 2.2 | 3.52 | 2.47 | 2.77 | -0.28 | 0.496 | 2.22 | 4.55 | 2.03 | 5.08 | 0.43 | 3.08
12 | CCTGCTGGGCCAAGGTCATTGATCAGTCAAAGCA | 3.6 | 3.06 | 0.626 | 2.99 | -0.84 | 3.64 | 1.23 | 2.56 | -0.0774 | 1.46 | 0.105 | 1.18 | -1.48 | -1.47 | 2.84 | 3.79 | 1.84 | 3.92 | -0.536 | 3.48
13 | CAGACTGGGGCAAGGTTACCATAACGCACAGCCA | 0.535 | 1.05 | -0.312 | 1.07 | -0.19 | 2.41 | 3.76 | 4.25 | 1.96 | 3.63 | 4.18 | 4.53 | 1.14 | 0.637 | 0.947 | 0.474 | -0.134 | 0.82 | 0.141 | 1.8
14 | CGTCCAAGGTCAATGCTAGGTCAGTGTAAGCATT | 6.38 | 5.59 | 2.58 | 4.11 | 0.681 | 5 | 3.55 | 4.67 | 1.23 | 2.97 | 3.19 | 3.97 | 0.641 | -0.396 | 6.64 | 4.83 | 2.1 | 5.95 | 1.32 | 5.13
